A selection: hits, their analogues and other compounds. The true share with any hit is near 19%.
HT1080-NT tox = kills 2HG-producing HT-1080-NT fibrosarcoma cells | HT-1080-NT fibrosarcoma viability, CellTiter-Glo ATP luminescence, 48 h | Potency, µM (titrated, usually from 46.1 µM), inactives show at the highest dose activity, negative = less viability, most hits filed as cytotoxic | 1.6% of 360,000 active;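 further: NT is the 2HG producing partner of a matched IDH1 knockdown line; potency means the concentration at half of the fitted maximal effect; 0% = DMSO-treated cells and -100% = media-only wells without cells; nearly all actives have a fitted effect of over 55% in size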
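HT-1080-NT fibrosarcoma cells (2HG-overproducing), 750 cells/well in RPMI with 5% FBS, dosed after 2 h and incubated 48 h at 37C. CellTiter-Glo luminescence normalized to DMSO and no-cell wells; concentration-response curves fitted and classed.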
uPA generation = inhibitors of cell surface uPA generation | cell surface uPA generation assay, qHTS | Potency, µM (series often up to 38.3 µM), without a hit: at the highest dose activity change, negative = inhibition, usual class: inhibitors | 0.31% of 330,000 active | AID 540303; active means well fitted inhibition curve with a large enough effect; inconclusive means small, poorly fitted or top-dose-only effect; inactive means no such curve, though single readings can be large or run the other way; tested in mouse RAW 264.7 cells; further: potency means the concentration at half of the fitted maximal effect; nearly all actives have a fitted effect of over 55% in size
IL-1B inflam inh = inhibitors of inflammasome signaling (IL-1 beta secretion) | THP-1 LPS/ATP IL-1B secretion, AlphaLISA, 16 h; active compounds read low | activity change, % at 57.5 µM | 4.7% of 360,000 active | AID 743279; in the data active means activity change below about -50%; inconclusive means mostly about -30% to -49%
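Secreted IL-1B measured by AlphaLISA bead assay after 16 h compound exposure of THP-1 cells; compounds (final up to 57.5 uM) added 1 h before LPS (250 ng/mL) and ATP (1.25 mM) stimulation; lower signal means less secretion.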
HT1080 IDH1KD tx = HT-1080 IDH1 knockdown cell toxicity (counter line); HT-1080 IDH1 knockdown viability, ATP luminescence, 48 h; Potency, µM (series often up to 46.1 µM), inactives show at the top dose activity, negative = toxicity, usual class: cytotoxic; 2% of 360,000 active;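 further: potency means the concentration at half of the fitted maximal effect; 0% = DMSO wells and -100% = cell-free medium wells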
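Using the IDH1-knockdown HT-1080 line run in the same batch and compound series as the NT line, viability after 48 h at 37 °C was determined by CellTiter-Glo luminescence and expressed as % activity.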
TDP1 cell CPT = growth inhibition of DT40 Tdp1-/-;hTDP1 cells with camptothecin (screen for TDP1 inhibitors). 12% of 420,000 active. chicken DT40 Tdp1-/-;hTDP1 cells + 20 nM CPT, ATP luminescence, 48 h. Potency, µM (highest dose often 46.2 µM), for the others: at the highest dose activity change, negative = growth inhibition, usual class: inhibitors; further: potency means the concentration at half of the fitted maximal effect; nearly all actives have a fitted effect of over 55% in size
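Chicken DT40 Tdp1-/- cells stably complemented with human TDP1 were seeded at 400 cells/well in medium containing 20 nM camptothecin, exposed to pin-transferred compounds, and grown at 37 °C for at least 48 hr. Viability was read as ATP luminescence.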
DT40 TDP1 no CPT = qHTS for Inhibitors of human tyrosyl-DNA phosphodiesterase 1 (TDP1): qHTS in cells in absence of CPT; Potency, µM (series often up to 46.2 µM), inactives show at the highest dose activity change, negative = growth inhibition, hits mostly inhibitors; DT40 Tdp1-/- hTDP1 cells, no CPT, ATP luminescence, 48 h; 15% of 420,000 active; further: potency means the concentration at half of the fitted maximal effect; nearly all actives have a fitted effect of over 55% in size
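Readout: luminescence from CellTiter-Glo after 30 min in the dark at RT. Cells: DT40 Tdp1-/- with stable hTDP1, 400/well. Exposure: compounds alone, ≥48 hr, 37 °C.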
* marks the source's active call; other numbers are inactive results; ? = inconclusive; nt = not tested or not shown; ! = not confirmed by another sample. Unless noted, the call rests on the fitted dose curve; in most records, active means well fitted curve in the direction sought with a large enough effect; inconclusive means small, poorly fitted or top-dose-only effect, or another doubt; inactive means no such curve, though single readings can be large; an effect the other way counts as inactive or inconclusive. Unless noted, on the % scale 0 is the no-effect control and ±100 the full control effect.

SMILES	HT1080-NT tox	uPA generation	IL-1B inflam inh	HT1080 IDH1KD tx	TDP1 cell CPT	DT40 TDP1 no CPT
Cc1ccc(NS(=O)(=O)c2ccc(C(=O)N3CCCCCCC3)cc2)cc1	-9%	-4%	-3	-22%	23µM*	?
CCCOc1ccc(N2C(=O)CC(NCC#N)C2=O)cc1 (stereo not drawn)	23%	-6%	-1	22%	4%	-11%
COc1cccc(C(=O)Nc2c(C(=O)Nc3ccc(F)cc3)oc3ccccc23)c1OC	nt	nt	nt	nt	-11%	?
C/C(=N\N=C(N)N)c1cccc(Cl)c1	?	-5%	-57*	?	16µM*	8.2µM*
O=C(NC1CCN(Cc2ccccc2)CC1)c1cccc(NS(=O)(=O)c2ccc(Br)cc2)c1	-17%	-18%	?	-12%	18µM*	?
COc1ccc(Nc2nc3c(S(=O)(=O)c4ccccc4)nnn3c3ccsc23)cc1OC	nt	nt	nt	nt	-11%	-7%
CC(=O)NCCn1c(SCc2ccc(C)cc2C)nc2ccccc2c1=O	-10%	-5%	-7	-19%	10µM*	8.2µM*
Cc1ccc(/C=N/NC(=O)c2cccc3ccccc23)o1	?	-3%	-3	?	13µM*	8.2µM*
COc1cccc(C2c3[nH]c4ccccc4c3C[C@H]3C(=O)N(C4CCN(Cc5ccccc5)CC4)CC(=O)N23)c1 (stereo partly drawn)	?	?	-58*	?	23µM*	?
Cc1ccc2onc(CNC(=O)NCc3ccc(Cl)cc3)c2c1	nt	nt	nt	nt	-1%	1%
Oc1ccc(Cl)cc1CNCc1ccc(Cl)nc1	-15%	-18%	-3	-1%	0%	-3%
O=C(Cc1c[nH]c2ccccc12)Nc1nc2ccccc2[nH]1	-16%	2%	4	-10%	-13%	-18%
O=S(=O)(Nc1cccc(S(=O)(=O)N2CCCCCC2)c1)c1ccc(F)cc1F	-8%	-13%	26	-2%	7%	9%
C=CCNc1nc(NCc2ccc(N(C)C)cc2)c2sc(-c3ccccc3)cc2n1	?	nt	-24	?	6.5µM*	5.8µM*
COc1ccc(-c2nc(CN3CCC(C(=O)NCCc4ccccc4)CC3)c(C)o2)cc1OC	nt	nt	nt	nt	-29%	?
O=C(Cn1nc(-c2ccccc2)ccc1=O)NCc1ccc(F)cc1Cl	nt	nt	nt	nt	-27%	-29%
CC(=O)c1ccc(OCCCN2CCCCC2)cc1	0%	-2%	24	6%	-6%	-2%
CCOc1ccc(NC(=O)c2oc3ccccc3c2NC(=O)COc2cccc(OC)c2)cc1	nt	nt	nt	nt	-1%	-12%
CC(C)CCn1nnnc1C(c1ccc(N(C)C)cc1)N1CCN(C(=O)c2ccco2)CC1 (stereo not drawn)	1%	1%	-65*	0%	-12%	-16%
CC(C)CNC(=O)c1ccc(C2SCC(=O)N2Cc2ccccc2)cc1 (stereo not drawn)	-6%	-4%	-9	1%	?	16µM*
COC(=O)c1c(C)[nH]c(C(=O)COC(=O)CCc2ccc(OC)c(OC)c2)c1C	11%	nt	19	0%	-3%	?
CCCCCCCNC(=O)C1(CC2CC(c3ccccc3)=NO2)CCNCC1 (stereo not drawn)	?	-19%	?	-9%	?	16µM*
COc1ccc(C)cc1S(=O)(=O)NCc1cccs1	0%	-2%	-11	-4%	6%	10%
CS(=O)(=O)N1CCC2(CCN(C(=O)Nc3cccc(F)c3)CC2)CC1	nt	nt	nt	nt	-6%	-26%
O=C(Cc1ccc(F)cc1)Nc1nnc(-c2ccc(F)cc2)o1	-21%	-18%	7	-25%	23µM*	?
SMILES	HT1080-NT tox	uPA generation	IL-1B inflam inh	HT1080 IDH1KD tx	TDP1 cell CPT	DT40 TDP1 no CPT
Nc1nc(-c2c(Cl)cccc2Cl)no1	15%	8%	?	15%	3%	-2%
O=C(OCCN(C1=NS(=O)(=O)c2ccccc21)c1ccccc1Cl)c1ccc(Cl)cc1	-16%	nt	14	0%	18µM*	?
COc1ccc(OC)c(C2=NOC(C(=O)NCC3CCCO3)C2)c1 (stereo not drawn)	8%	10%	-12	-2%	?	-3%
Cc1ccc(Nc2nc(N)nc(CSC(=S)N3CCOCC3)n2)c(C)c1	0%	12%	?	-7%	?	26µM*
COc1ccc(CN2C(=O)C(CC(C)C)Nc3ncnc(N4CCN(c5ccccc5)CC4)c32)cc1 (stereo not drawn)	?	?	-62*!	-8%	18µM*	?
CC(C)C(NS(=O)(=O)c1cccc2nsnc12)C(=O)N1CCCCC1 (stereo not drawn)	12%	-16%	-9	18%	-4%	20%
CCOc1ccccc1N1CC(C(=O)N2CCc3ccccc3C2)CC1=O (stereo not drawn)	0%	1%	36	0%	16µM*	15µM*
Cc1ccc(S(=O)(=O)N2CCCc3ccccc32)cc1C	21%	1%	0	3%	12µM*	9.2µM*
COc1ccc(S(=O)(=O)N(C)C)cc1NC(=O)Cc1ccc(S(=O)(=O)N2CCOCC2)s1	-4%	-5%	-6	-6%	13µM*	?
COc1ccc(CCNC(=O)c2ccc(NS(=O)(=O)c3ccc4[nH]c(=O)[nH]c4c3)cc2)cc1	4%	1%	6	-3%	22%	7%
CCN(CC(=O)Nc1ccc(NC(C)=O)cc1)C(=O)c1cc(-c2ccccc2)nn1-c1ccccc1	-13%	0%	-9	-11%	-20%	-23%
CSCCC(NC(=O)c1ccco1)C(=O)NCC1CCCO1 (stereo not drawn)	1%	8%	1	-2%	16%	3.3µM*
O=C(Nc1cccc(C(F)(F)F)c1)Nc1ccc2nc([C@@H]3O[C@H](CO)[C@@H](O)[C@H](O)[C@H]3O)[nH]c2c1	13%	nt	21	13%	10%	6%
Cc1cccc(-c2ccc3[nH]c4c(c3c2)CCN2C[C@H]3[C@H](C)ON(C)[C@H]3C[C@@H]42)c1	?	nt	-9	?	?	15µM*
CC(C)(C)c1ccc(S(=O)(=O)Nc2ccc(C(O)(C(F)(F)F)C(F)(F)F)cc2)cc1	18µM*	nt	-17	21µM*	16µM*	16µM*
